# High-throughput results deposited in PubChem BioAssay by National Center for Advancing Translational Sciences (NCATS).
# KB-3-1 cytotox: KB-3-1 parental cell cytotoxicity; KB-3-1 viability, CellTiter-Glo ATP luminescence, 72 h; Potency, µM (doses to about 46.1 µM), usual class: cytotoxic; 400,000 compounds, 1.4% hits; AID 1347075; further: on the % scale 0 is the no-effect control and ±100 the full control effect; nearly all actives have a fitted effect of over 60% in size
#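 Luminescent ATP read-out (CellTiter-Glo) measures survival of drug-naive KB-3-1 cells after 72 h compound exposure at 37 °C. Titration series was screened from lowest to highest concentration, with DMSO vehicle plates as background controls.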
# KB-V1 cytotox: kills drug-selected multidrug resistant KB-V1 cells. KB-V1 MDR cells viability, CellTiter-Glo, 72 h. Potency, µM (highest dose often 46.1 µM), actives largely listed as cytotoxic. 400,000 compounds, 3.4% hits; further: on the % scale 0 is the no-effect control and ±100 the full control effect; nearly all actives have a fitted effect of over 60% in size
#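 Cytotoxicity via CellTiter-Glo luminescence after 72 h compound exposure at 37 degrees C. Cells: drug-selected KB-V1 line, DMEM phenol-red free plus 10% FBS. Compounds tested at multiple concentrations; normalized data fitted to concentration-effect curves.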
# MCF10A rerep: DNA re-replication induction in MCF 10a cells | 350,000 compounds, 2.9% hits | Potency, µM (highest dose often 46.1 µM), inactives show at the top dose activity, positive = re-replication, most hits filed as activators | MCF 10A DNA re-replication, Hoechst nuclear intensity, 48 h; further: % of control where 0% means no effect; nearly all actives have a fitted effect of over 50% in size
# PINK1 modulator: changes PINK1 expression; AID 624263; PINK1 immunofluorescence, high-content cytometry, 24 h; Potency, µM (series often up to 76.6 µM), for the others: at the top dose activation (PINK1 increase), most hits filed as activators; 410,000 compounds, 0.2% hits; active means well fitted activation curve with a large enough effect; inconclusive means small, poorly fitted or top-dose-only effect; cell line not stated here; further: % of control where 0% means no effect; nearly all actives have a fitted effect of over 65% in size
#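 A stable cell line was treated with compounds at 5 concentrations for 24 hours, with CCCP as control. PINK1 levels and mitochondrial localization were measured by immunofluorescence with mitochondrial, cell and nuclear markers after fixation, read by laser-scanning cytometry.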
# SW480 rerep: DNA re-replication induction in SW480 cells; SW480 DNA re-replication, Hoechst DNA content imaging, 48 h; Potency, µM (highest dose often 46.1 µM), without a hit: at the highest dose re-replication activation, hits mostly activators; 340,000 compounds, 1.8% hits; AID 624297; further: % of control where 0% means no effect; nearly all actives have a fitted effect of over 55% in size
#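 Per well, 250 cells were exposed to pinned compound for 48 hr. Nuclear DNA was visualised with Hoechst (40 min, 37 C) and total object intensity recorded by fluorescence scanning.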
# * = called active by the depositor; i = inactive; ? = inconclusive; / = not tested or not shown; [ ] = dose if it differs, or a comment. The list is not random: actives were taken first. Their share in the collection is about 6.7%. Unless noted, the call rests on the fitted dose curve; in most records, active means well fitted curve in the direction sought with a large enough effect; inconclusive means small, poorly fitted or top-dose-only effect, or another doubt; inactive means no such curve, though single readings can be large; an effect the other way counts as inactive or inconclusive. Potency means the concentration at half of the fitted maximal effect.
SMILES,KB-3-1 cytotox,KB-V1 cytotox,MCF10A rerep,PINK1 modulator,SW480 rerep
CC12CCC(O)CC1=CCC1C2CCC2(C)C1CCC21CCC(=O)O1 (centres undefined),?,21µM*,?,2%,-66%
CN(C)CCCNc1ccc(-c2cc(Nc3cccc(Cl)c3)ncn2)cn1,i,i,21µM*,0%,?
c1ccc(CNCCCNCCCCNCCCNCc2ccccc2)cc1,?,?,6.5µM*,-2%,?
O=C(NCc1nc2cccnc2n1Cc1ccc(F)cc1)c1ccccc1C(F)(F)F,/,/,/,0%,/
CCOC(=O)c1ccc(Nc2c(-c3ccc(OC)cc3)nc3nc[nH]n23)cc1,i,i,/,2%,/
CCCn1nnc(NC(=O)/C=C/c2ccco2)n1,i,i,30%,0%,21µM*
C=CCNC(=O)Cc1c(OC)ccc2cc(Br)ccc12,?,21µM*,-1%,-1%,2%
O=c1oc2ccccc2cc1-c1csc(Nc2nc3ccc(F)cc3s2)n1,/,/,2%,/,-1%
COc1ccc(N(C)S(=O)(=O)c2cccc(C(=O)OCC(=O)N(C)c3ccccc3)c2)cc1,/,/,?,-1%,19%
CSc1nc2c(cnn2-c2ccc(C)c(C)c2)c(=O)[nH]1,1.6µM*,?,0%,2%,-11%
Cc1onc(-c2ccccc2)c1C(=O)OCc1nnc(-c2ccc([N+](=O)[O-])cc2)o1,i,15µM*,11%,1%,-5%
O=C(NNC(=O)c1cccnc1Cl)c1ccc(F)cc1,i,i,-1%,2%,-9%
Cc1nc2ccc(C(=O)Nc3cccc(OCC(=O)N(C)C)c3)cn2c1N(C)CC1CCCCC1,i,?,/,0%,/
COc1cccc(N2[C@@H](CC(C)=O)c3ccc(/C=C/C(C)=O)cc3S2(=O)=O)c1,?,?,21µM*,-1%,11%
O=C(Nc1ccc(Cl)c(Cl)c1)N1CCCCCC1,i,i,7%,6%,?
Cc1ccc(NN2C(=O)C=C(c3ccccc3)C2=O)cc1,i,i,8.2µM*,-1%,8.2µM*
Cc1cccc(C)c1NC(=O)COC(=O)c1ccc2[nH]c3c(c2c1)CCCC3,i,i,18µM*,2%,?
Cc1ccc(NC(=S)N2CCCC(c3nc4ccccc4[nH]3)C2)cc1 (centres undefined),i,i,0%,0%,-35%
CCCOc1ccccc1C1CC(=O)NC(C)=C1C(=O)OCC(C)C (centres undefined),i,?,17%,8%,16%
COc1ccc(C2=NN(S(=O)(=O)c3ccccc3)C(c3ccccc3)C2)cc1 (centres undefined),i,?,-3%,0%,?
CC(C)CN(CC(C)C)C(=S)Nc1ccc(Cl)cc1,i,i,18µM*,8%,10%
CCc1ccc(NC(=O)CSc2nnc(-c3ccccn3)n2C)cc1,i,i,22%,8%[38.3 µM],-14%
Cc1ccc(NC(=S)NCCSc2ccc(Cl)cc2)c(C)c1,i,i,23µM*,4%,?
CN1CCN(c2ccc(NC(=O)CSc3nnnn3-c3ccccc3Cl)cc2)CC1,i,i,?,0%,21µM*
CCN(CC)CCN(C)C(=O)c1ccc(-c2ccccc2)nc1N(C)C,/,/,/,-1%,/
SMILES,KB-3-1 cytotox,KB-V1 cytotox,MCF10A rerep,PINK1 modulator,SW480 rerep
COc1ccc(NC(C)=[N+](C)CCNS(=O)(=O)c2ccc(Cl)cc2)cc1,i,i,-36%,-2%,-1%
Cc1ccc(-n2c3c(c(=O)[nH]c2=O)C(NC(=O)c2ccccc2C)(C(F)(F)F)C(=O)N3)cc1 (centres undefined),i,i,/,0%,/
CCc1ccc(N/C(SCc2cccc(F)c2)=C(/C#N)C(=O)NCc2ccco2)cc1,i,?,16%,12%[38.3 µM],?
COc1ccc(/C=C2\CCCc3c2nc2ccccc2c3C(=O)OCC(=O)c2c(N)n(C)c(=O)n(C)c2=O)cc1,/,/,4.6µM*,/,?
CCCC1=Nc2cc(C(=O)NCCc3ccccc3)ccc2Sc2ccc(C)cc21,7.3µM*,?,/,2%,/
CC(=O)Nc1ccc(Nc2ccc3cc(S(=O)(=O)N4CCCCC4)ccc3n2)cc1,i,?,/,5%,/
CC1CCCC(N2CCN(C(=O)c3ccc([N+](=O)[O-])cc3)CC2)C1 (centres undefined),i,i,?,1%,8.2µM*
Oc1ccc(C2=NN(c3ccccc3)C(c3ccc(F)cc3)C2)cc1 (centres undefined),i,i,5.8µM*,-2%,23µM*
COc1ccc(-c2csc(/C(C#N)=C/Nc3ccc4c(c3)OCCO4)n2)cc1,i,i,2.1µM*,5%,2.3µM*
CC(C)(C)N1CC23CCC(C[C@@H]2C1=O)O3 (some centres undefined),i,i,-10%,-1%,-12%
O=S(=O)(c1ccc(OC(F)(F)F)cc1)N1CCC(O)(c2cccc(C(F)(F)F)c2)CC1,i,i,14%,?,-2%
C=CCn1c(-c2ccc(OC)cc2)csc1=Nc1c(C)n(C)n(-c2ccccc2)c1=O,16µM*,8.2µM*,1%,-3%,2%
COc1cc(C)c(/C=C(\C#N)C(=O)Nc2cccc(C)c2)cc1C(C)C,i,i,21µM*,10%,-2%
CN(CC(=O)NCCc1ccc(S(N)(=O)=O)cc1)Cc1ccc(Cl)cc1Cl,?,16µM*,-2%,1%,-11%
O=C(N/N=C/c1cn(-c2ccccc2)nc1-c1cccnc1)c1cccnc1,i,i,-8%,2%,1%
Cc1ccc(NC(=O)Cn2c(-c3ccc(F)cc3)cnc2SCC(=O)Nc2c(C)cccc2C)cc1,i,i,4.6µM*,15%,?
CCN1CCN(CCNC(=O)c2ccc(/C=C3\Sc4ccccc4N(Cc4ccccc4F)C3=O)cc2)CC1,i,?,13µM*,-1%,18µM*
CC(C)NC(=S)N/N=C/c1ccccc1[N+](=O)[O-],?,i,4%,1%,4%
CNC(=O)Nc1cc(C)nn1C,i,i,-5%,1%,23µM*
CCOC(=O)c1cnc2c(c(C)nn2C)c1Oc1ccc(Cl)cc1,?,3.3µM*,16%,3%[38.3 µM],2%
Cc1cnc(C)c(N2CCC(C(=O)NCc3cccs3)CC2)n1,i,i,6%,4%,1%
Cc1ccc(S(=O)(=O)NCCc2nnc3ccc(SCc4ccc(F)cc4)nn23)cc1,i,i,/,-1%,/
COc1ccc(NS(=O)(=O)c2ccc(NC(C)=O)cc2)c(OC)c1,i,i,?,6%,?
Cc1ccc(NC(=O)Cn2cc3c(n2)CCCC3)cc1Cl,i,i,/,-1%,/
